# Key:
# Test in all cases: yeast three-hybrid, YBZ-1, SC-Leu-His + 0.5 mM 3-AT, 4 days
# Details in all cases: tags: N-Gal4 AD-HA kept; label: inside an RPR1-promoter hybrid RNA with tandem MS2 sites; ssRNA
# PUM1 PUF domain R4-PFF = PUM1 PUF domain R4-PFF (Homo sapiens, UniProt Q14671 828-1176, N971P;H972F;Q975F)
# Method in brief: (§1)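 The interaction score is the log change in how often each variant appears, from input to selection. Frequencies came from PCR-amplified, Illumina-sequenced repeat regions of Pumilio-1 PUF domain libraries grown in strain YBZ-1 (LexA–MS2 coat fusion, HIS3 reporter) alongside matching RNA elements. Input plates were SC-Leu and selection plates were SC-Leu-His + 0.5 mM 3-AT, each for four days, and the log2 calculation used a pseudocount of 1 where a variant was absent.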
# PUM1 PUF domain R4-CNV = PUM1 PUF domain R4-CNV (Homo sapiens, UniProt Q14671 828-1176, N971C;H972N;Q975V)
# Method in brief: as §1
# PUM1 PUF domain R4-NRS = PUM1 PUF domain R4-NRS (Homo sapiens, UniProt Q14671 828-1176, H972R;Q975S)
# Method in brief: as §1
# PUM1 PUF domain R4-MPC = PUM1 PUF domain R4-MPC (Homo sapiens, UniProt Q14671 828-1176, N971M;H972P;Q975C)
# Method in brief: as §1
# PUM1 PUF domain R4-WST = PUM1 PUF domain R4-WST (Homo sapiens, UniProt Q14671 828-1176, N971W;H972S;Q975T)
# Method in brief: as §1
# PUM1 PUF domain R2-LWH = PUM1 PUF domain R2-LWH (Homo sapiens, UniProt Q14671 828-1176, N899L;Y900W;Q903H)
# Method in brief: as §1
# PUM1 PUF domain R1-RTT = PUM1 PUF domain R1-RTT (Homo sapiens, UniProt Q14671 828-1176, S863R;R864T;Q867T)
# Method in brief: as §1
# PUM1 PUF domain R3-GPD = PUM1 PUF domain R3-GPD (Homo sapiens, UniProt Q14671 828-1176, C935G;R936P;Q939D)
# Method in brief: as §1
# PUM1 PUF domain R3-SCR = PUM1 PUF domain R3-SCR (Homo sapiens, UniProt Q14671 828-1176, C935S;R936C;Q939R)
# Method in brief: as §1
# PUM1 PUF domain R3-VRA = PUM1 PUF domain R3-VRA (Homo sapiens, UniProt Q14671 828-1176, C935V;Q939A)
# Method in brief: as §1
# PUM1 PUF domain R5-RHS = PUM1 PUF domain R5-RHS (Homo sapiens, UniProt Q14671 828-1176, C1007R;R1008H;Q1011S)
# Method in brief: as §1
# PUM1 PUF domain R5-KFS = PUM1 PUF domain R5-KFS (Homo sapiens, UniProt Q14671 828-1176, C1007K;R1008F;Q1011S)
# Method in brief: as §1
# PUM1 PUF domain R8-RFW = PUM1 PUF domain R8-RFW (Homo sapiens, UniProt Q14671 828-1176, N1122R;Y1123F;Q1126W)
# Method in brief: as §1
# PUM1 PUF domain R8-QFK = PUM1 PUF domain R8-QFK (Homo sapiens, UniProt Q14671 828-1176, N1122Q;Y1123F;Q1126K)
# Method in brief: as §1
# Chain of PUM1 PUF domain R4-CNV (Q14671 828-1176 N971C/H972N/Q975V): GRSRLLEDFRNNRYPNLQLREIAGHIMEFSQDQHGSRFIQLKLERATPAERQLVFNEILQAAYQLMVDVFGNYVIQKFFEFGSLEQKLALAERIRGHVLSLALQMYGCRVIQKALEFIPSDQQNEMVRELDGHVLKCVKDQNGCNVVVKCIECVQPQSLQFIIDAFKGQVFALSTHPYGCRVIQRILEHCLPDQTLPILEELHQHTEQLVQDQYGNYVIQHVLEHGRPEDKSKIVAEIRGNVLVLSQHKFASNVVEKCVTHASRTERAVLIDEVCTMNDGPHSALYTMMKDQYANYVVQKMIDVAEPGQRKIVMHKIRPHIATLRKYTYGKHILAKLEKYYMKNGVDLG
# Chain of PUM1 PUF domain R4-PFF (Q14671 828-1176 N971P/H972F/Q975F): as the sequence (Q14671 828-1176 N971C/H972N/Q975V) above, with C144P, N145F, V148F counted along it
# Chain of PUM1 PUF domain R2-LWH (Q14671 828-1176 N899L/Y900W/Q903H): as the sequence (Q14671 828-1176 N971C/H972N/Q975V) above, with N72L, Y73W, Q76H, C144N, N145H, V148Q counted along it
# Chain of PUM1 PUF domain R4-MPC (Q14671 828-1176 N971M/H972P/Q975C): as the sequence (Q14671 828-1176 N971C/H972N/Q975V) above, with C144M, N145P, V148C counted along it
# Chain of PUM1 PUF domain R8-RFW (Q14671 828-1176 N1122R/Y1123F/Q1126W): as the sequence (Q14671 828-1176 N971C/H972N/Q975V) above, with C144N, N145H, V148Q, N295R, Y296F, Q299W counted along it
# Chain of PUM1 PUF domain R8-QFK (Q14671 828-1176 N1122Q/Y1123F/Q1126K): as the sequence (Q14671 828-1176 N971C/H972N/Q975V) above, with C144N, N145H, V148Q, N295Q, Y296F, Q299K counted along it
# Chain of PUM1 PUF domain R4-WST (Q14671 828-1176 N971W/H972S/Q975T): as the sequence (Q14671 828-1176 N971C/H972N/Q975V) above, with C144W, N145S, V148T counted along it
# Chain of PUM1 PUF domain R1-RTT (Q14671 828-1176 S863R/R864T/Q867T): as the sequence (Q14671 828-1176 N971C/H972N/Q975V) above, with S36R, R37T, Q40T, C144N, N145H, V148Q counted along it
# Chain of PUM1 PUF domain R3-VRA (Q14671 828-1176 C935V/Q939A): as the sequence (Q14671 828-1176 N971C/H972N/Q975V) above, with C108V, Q112A, C144N, N145H, V148Q counted along it
# Chain of PUM1 PUF domain R4-NRS (Q14671 828-1176 H972R/Q975S): as the sequence (Q14671 828-1176 N971C/H972N/Q975V) above, with C144N, N145R, V148S counted along it
sequence,measurement,setting,value
GGCUAGAACUAGUGGAUCCCCCGGCGCCCGGCGGCUCGAGCCCGGGUAAGUGUACAUAGUCUGCAUGCCGCCGGGCGCCAUGCCUGCAGGUCGACUCUAGAAAACAUG,binding signal,PUM1 PUF domain R4-PFF,3.52 log2 enrichment (interaction score)
same,binding signal,PUM1 PUF domain R4-CNV,2.79 log2 enrichment (interaction score)
GGCUAGAACUAGUGGAUCCCCCGGCGCCCGGCGGCUCGAGCCCGGGUAAGUGUAUAUAGUCUGCAUGCCGCCGGGCGCCAUGCCUGCAGGUCGACUCUAGAAAACAUG,binding signal,PUM1 PUF domain R4-NRS,2.58 log2 enrichment (interaction score)
same,binding signal,PUM1 PUF domain R4-MPC,3.15 log2 enrichment (interaction score)
same,binding signal,PUM1 PUF domain R4-WST,2.45 log2 enrichment (interaction score)
same,binding signal,PUM1 PUF domain R4-PFF,7.66 log2 enrichment (interaction score)
same,binding signal,PUM1 PUF domain R4-CNV,3.21 log2 enrichment (interaction score)
GGCUAGAACUAGUGGAUCCCCCGGCGCCCGGCGGCUCGAGCCCGGGUAAGUGUAAAAAGUCUGCAUGCCGCCGGGCGCCAUGCCUGCAGGUCGACUCUAGAAAACAUG,binding signal,PUM1 PUF domain R2-LWH,7.08 log2 enrichment (interaction score)
GGCUAGAACUAGUGGAUCCCCCGGCGCCCGGCGGCUCGAGCCCGGGUAAGUGUAAAUGGUCUGCAUGCCGCCGGGCGCCAUGCCUGCAGGUCGACUCUAGAAAACAUG,binding signal,PUM1 PUF domain R1-RTT,3.14 log2 enrichment (interaction score)
GGCUAGAACUAGUGGAUCCCCCGGCGCCCGGCGGCUCGAGCCCGGGUAAGUGUAAUUAGUCUGCAUGCCGCCGGGCGCCAUGCCUGCAGGUCGACUCUAGAAAACAUG,binding signal,PUM1 PUF domain R3-GPD,3.07 log2 enrichment (interaction score)
same,binding signal,PUM1 PUF domain R3-SCR,3.35 log2 enrichment (interaction score)
GGCUAGAACUAGUGGAUCCCCCGGCGCCCGGCGGCUCGAGCCCGGGUAAGUGUAAGUAGUCUGCAUGCCGCCGGGCGCCAUGCCUGCAGGUCGACUCUAGAAAACAUG,binding signal,PUM1 PUF domain R3-VRA,1.39 log2 enrichment (interaction score)
same,binding signal,PUM1 PUF domain R3-SCR,3.4 log2 enrichment (interaction score)
GGCUAGAACUAGUGGAUCCCCCGGCGCCCGGCGGCUCGAGCCCGGGUAAGUGUCAAUAGUCUGCAUGCCGCCGGGCGCCAUGCCUGCAGGUCGACUCUAGAAAACAUG,binding signal,PUM1 PUF domain R5-RHS,5.1 log2 enrichment (interaction score)
same,binding signal,PUM1 PUF domain R5-KFS,5.16 log2 enrichment (interaction score)
GGCUAGAACUAGUGGAUCCCCCGGCGCCCGGCGGCUCGAGCCCGGGUAAGCGUAAAUAGUCUGCAUGCCGCCGGGCGCCAUGCCUGCAGGUCGACUCUAGAAAACAUG,binding signal,PUM1 PUF domain R8-RFW,6.4 log2 enrichment (interaction score)
same,binding signal,PUM1 PUF domain R8-QFK,4.17 log2 enrichment (interaction score)

# Source: PMC8384837, “Expanding the binding specificity for RNA recognition by a PUF domain”
